Measurements as given in ChEMBL document CHEMBL1201862, “PubChem BioAssay data set” (2004).
The whole screen tested about 56,000 sequences, of which about 4,300 (7.7%) were called active. Rule as the data show it: active = GI50 up to about 1.1 µM and inactive = higher. These entries were drawn from the full list. Potency and affinity values are given separately.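 Exposure lasted 48 hours, with cells grown in 96-well plates and compounds tested at five concentrations. GI50 = concentration required for 50% inhibition of growth.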

test system: OVCAR-3; assay: NCI tumour cell line growth inhibition, 48 h

In order of rising GI50:
1. CISPLATIN, CHEMBL11359  2.67 µM
2. cis-Bis[[(trimethylsilyl)methyl]amino]tetrachloroplatinum(IV), CHEMBL2146191  2.99 µM
3. [Bis(aminomethyl)ethylmethylsilane]tetrachloroplatinum(IV), CHEMBL2146192  4.43 µM
4. [Bis(aminomethyl)pentamethylenesilane]tetrachloropaltinum(IV), CHEMBL2146204  4.56 µM
5. [Bis(aminomethyl)diethylsilane]tetrachloroplatinum(IV), CHEMBL2146203  6.11 µM
6. [Bis(aminomethyl)pentamethylenesilane]dichloropaltinum(II), CHEMBL2146202  6.5 µM
7. [Bis(aminomethyl)dimethylsilane]tetrachloroplatinum(IV), CHEMBL2146190  7.29 µM
8. [Bis(aminomethyl)tetramethylenesilane]tetrachloropaltinum(IV), CHEMBL2146189  13.1 µM
9. mu-(1,7-nanodiamine-N,N')bis-(cis-aminedichloroplatimum (II)), CHEMBL2146215  29 µM
10. [Bis(aminomethyl)dimethylsilane]dichloroplatinum (II), CHEMBL2146201  30.5 µM
11. [Bis(aminomethyl)tetramethylenesilane]dichloropaltinum(II), CHEMBL2146205  32.5 µM
